Measured values from PubChem BioAssay (NCI).
This is part of a sample that, as a whole, favours compounds with a hit. Of some 83,000 tested, about 20% had one in any assay.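 Each cell line was grown in a 96-well plate and treated with one concentration of compound for 48 hours. Values below 10 were considered active.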 Values without a mark were called inactive. Active and inactive are the calls of the source.

test system: SF-295 CNS; assay: NCI-60 one-dose screen, 48 h (100 = growth as untreated, 0 = no growth, -100 = all killed); details: 10 µM unless noted

Going from COc1ccc(Nc2[nH]n3c(=O)cc(-c4ccccc4)nc3c2C(=O)Nc2ccc(C)cc2)c(OC)c1 to O=C(NCc1cn(Cc2cccc(Oc3ccccc3)c2)nn1)c1cccnc1Nc1ccc(F)cc1, the growth falls from 95.7% to 50.7%.

Compared with O=c1[nH]c2ccc(Br)cc2c2c1C(c1ccc(Cl)cc1)c1c(ncn3nc(-c4ccco4)nc13)O2 (stereo not given), Cc1ccc2[nH]c(=O)c3c(c2c1)Oc1ncn2nc(-c4ccco4)nc2c1C3c1ccc(Cl)cc1 (stereo not given) is higher in growth: 87.9% for the first, 95.9% for the second.

First: COc1cc(/C=C/C(=O)N2CCN(C(=O)/C=C/c3cc(OC)c(OC)c(OC)c3)CC2)cc(OC)c1OC
Second: COc1ccc(/C=C\c2cc(OC)c(OC)c(OC)c2)cc1OC(=O)c1cccc(Cn2cc(CCOC(=O)c3cccc(Cn4nnc5c4C(=O)c4ccccc4C5=O)c3)nn2)c1
The growth of the first is higher: 122% for the first, 11% for the second.

Compared with CCN(CC)CCOC(=O)C(c1ccccc1)(c1ccccc1)C(C)C, c1ccc(-c2cn(-c3ccccc3)c(-c3ccccc3)n2)cc1 is higher in growth: 91.1% for the first, 127% for the second.

Compared with C=C[C@@H]1C[C@H](O)Cc2c(C)cc(C)cc2N1, Cc1ccc2nc(Cl)cc(=O)n2c1 is higher in growth: 91.9% for the first, 113% for the second.

First: N=C(N)c1ccc(-c2cc(Cl)cc(Cl)c2)cn1
Second: COC(=O)C(Sc1ccc(Cl)cc1)C1SC(=S)N(Cc2ccccc2)C1=O (stereo not given)
The growth of the first is higher: 98.2% for the first, 75.6% for the second.

Going from O=S(=O)(NCCCNc1nccc(-n2ccc3cccnc32)n1)c1ccc(Br)cc1 to O=C(Nc1ccc(Cl)c(Cl)c1)NS(=O)(=O)c1cnccc1Oc1ccc(F)cc1, the growth falls from 104% to 13.7%.

Compared with CCN(CC)CCCC(C)Nc1c2ccc(Cl)cc2nc2cc(OC)c(OC)cc12 (stereo not given), COc1ccc(-c2c(N)n[nH]c2-c2cc3c(c(OC)c2OC)OCO3)cc1 is higher in growth: 44.5% for the first, 102% for the second.

Going from CN(C)c1cccc2c(S(=O)(=O)/N=C(\N)Nc3nc4ccccc4s3)cccc12 to CC(=O)Oc1csc(N(C(C)=O)c2cccc(C(F)(F)F)c2)n1, the growth rises from 33.6% to 96.5%.

Going from Cn1ccc(=O)c(S(N)(=O)=O)c1 to C=C1CCC2C3(C)COC(C)(C)OC3CCC2(C)C1C/C=C1/C(=O)OCC1Oc1ccccc1OC (stereo not given), the growth falls from 102% to 101%.

With CCCCCCCCCCCCNC(=O)[C@H]1CSC(c2ccsc2)N1 (stereo not given in full) the growth was -29.9% (active).
For CCN1CCN(CC(=O)N2c3cccc4cccc(c34)N(C(=O)CN3CCN(CC)CC3)C2c2cn(-c3ccccc3)nc2-c2cccc([N+](=O)[O-])c2)CC1, the growth was -50.3% (active).

test system: SF-539 CNS; assay: as above; details: 10 µM unless noted

CCCCN(CCCC)c1ccc(C(=N)c2ccc(N(CCCC)CCCC)cc2)cc1 was tested, and the growth was -91.3% (active).
O=C(Nc1ccc2c(c1)OCCO2)C(=O)c1c[nH]c2ccccc12 was tested, and the growth was -6.87% (active).
For COc1ccc2c(c1)C(c1cc(OC)c3c(c1)OCO3)C1=C(COC1=O)N2 (stereo not given), the growth was 5.62% (active).
With CC(C)(C)NCCC(O)c1cc2c(Cl)cc(Cl)cc2c2cc(C(F)(F)F)ccc12 (stereo not given) the growth was -82.2% (active).
With CCN(CC)CCC(CNc1c2ccc(Cl)cc2nc2ccc(OC)cc12)c1ccccc1 (stereo not given) the growth was -79.6% (active).
For COc1cccc(CC(C)=C(c2ccc(OCCN(C)C)cc2)c2ccc(OCCN(C)C)cc2)c1, the growth was -93.1% (active).
In the case of COc1cc(-c2nn(-c3cccc(NC(=O)Nc4cc(C(F)(F)F)cc(C(F)(F)F)c4)c3)cc2-c2ccncc2)ccc1Cl, the growth is reported as -53.5% (active).
For CCCCCCCCCCCCNC(=O)[C@H]1CSC(c2ccsc2)N1 (stereo not given in full), the growth was -89.2% (active).
CCN1CCN(CC(=O)N2c3cccc4cccc(c34)N(C(=O)CN3CCN(CC)CC3)C2c2cn(-c3ccccc3)nc2-c2cccc([N+](=O)[O-])c2)CC1 was tested, and the growth was -89.2% (active).
For CCN(CC)CCCC(C)Nc1c2ccc(Cl)cc2nc2cc(OC)c(OC)cc12 (stereo not given), the growth was -87.9% (active).
With COc1ccc(/C=C\c2cc(OC)c(OC)c(OC)c2)cc1OC(=O)c1cccc(Cn2cc(CCOC(=O)c3cccc(Cn4nnc5c4C(=O)c4ccccc4C5=O)c3)nn2)c1 the growth was -22.5% (active).

First: Clc1ccc(-c2nc3ccccc3s2)cc1Cl
Second: CN(C)c1cccc2c(S(=O)(=O)/N=C(\N)Nc3nc4ccccc4s3)cccc12
The growth of the first is higher: 104% for the first, 52.4% for the second.

First: Cc1nc2c3c(ncn2n1)Oc1c(c(=O)[nH]c2ccccc12)C3c1ccc(Cl)cc1 (stereo not given)
Second: Cc1ccc2[nH]c(=O)c3c(c2c1)Oc1ncn2nc(-c4ccco4)nc2c1C3c1ccc(Cl)cc1 (stereo not given)
The growth of the first is higher: 93.4% for the first, 89.8% for the second.

Going from O=C(NNC(=S)Nc1ccccc1)c1cc2ccc1CCc1ccc(cc1)CC2 to S=c1[nH]nc(-c2cc3ccc2CCc2ccc(cc2)CC3)n1-c1ccccc1, the growth rises from 82.9% to 110%.

Compared with Fc1ccc(Nc2nc(NCCNc3ccnc4cc(Cl)ccc34)nc(N3CCOCC3)n2)cc1, O=C(NCc1cn(Cc2cccc(Oc3ccccc3)c2)nn1)c1cccnc1Nc1ccc(F)cc1 is lower in growth: 69.3% for the first, 62.6% for the second.

First: COc1ccc2cc(-c3ccc(-c4ccc(C(=N)N)cc4)s3)ccc2c1
Second: COc1ccc(Nc2[nH]n3c(=O)cc(-c4ccccc4)nc3c2C(=O)Nc2ccc(C)cc2)c(OC)c1
The growth of the first is higher: 98.9% for the first, 81% for the second.

First: Cc1ccc(S(=O)(=O)C2=C3C(=C(c4ccccc4)c4ccccc43)CN(S(=O)(=O)c3ccc(C)cc3)C2)cc1
Second: c1ccc(-c2cn(-c3ccccc3)c(-c3ccccc3)n2)cc1
The growth of the first is higher: 74.1% for the first, 73.5% for the second.

Compared with Cc1ccc(S(=O)(=O)NCCNc2nccc(-c3c(-c4cccc(N)c4)nc4sccn34)n2)cc1, O=S(=O)(NCCCNc1nccc(-n2ccc3cccnc32)n1)c1ccc(Br)cc1 is higher in growth: 101% for the first, 103% for the second.

Going from CC(C)NCCCNC1=C(Cl)C(=O)c2ccccc2C1=O to COC(=O)C(Sc1ccc(Cl)cc1)C1SC(=S)N(Cc2ccccc2)C1=O (stereo not given), the growth falls from 119% to 109%.

First: S=c1[nH]nc(-c2cc3ccc2CCc2ccc(cc2)CC3)n1C1CC1
Second: COc1ccc(-c2c(N)n[nH]c2-c2cc3c(c(OC)c2OC)OCO3)cc1
The growth of the first is higher: 98% for the first, 93.1% for the second.

Compared with O=c1[nH]c2ccc(Br)cc2c2c1C(c1ccc(Cl)cc1)c1c(ncn3nc(-c4ccco4)nc13)O2 (stereo not given), O=C(Nc1ccc(Cl)c(Cl)c1)NS(=O)(=O)c1cnccc1Oc1ccc(F)cc1 is higher in growth: 65.5% for the first, 90.1% for the second.

Compared with COc1cc(/C=C/C(=O)N2CCN(C(=O)/C=C/c3cc(OC)c(OC)c(OC)c3)CC2)cc(OC)c1OC, C=C1CCC2C3(C)COC(C)(C)OC3CCC2(C)C1C/C=C1/C(=O)OCC1Oc1ccccc1OC (stereo not given) is lower in growth: 103% for the first, 83% for the second.

First: CCN(CC)CCOC(=O)C(c1ccccc1)(c1ccccc1)C(C)C
Second: CC(=O)Oc1csc(N(C(C)=O)c2cccc(C(F)(F)F)c2)n1
The growth of the first is higher: 107% for the first, 91% for the second.

Compared with C=C[C@@H]1C[C@H](O)Cc2c(C)cc(C)cc2N1, N=C(N)c1ccc(-c2cc(Cl)cc(Cl)c2)cn1 is lower in growth: 92.3% for the first, 89.6% for the second.

Cn1ccc(=O)c(S(N)(=O)=O)c1 gave a growth of 103%.
